Source: PubChem BioAssay
Shown are actives, neighbours in structure and some others; about 13% of the full set was active somewhere.
USP30 inh = human USP30 deubiquitinase inhibition; purified USP30, Ub-rhodamine cleavage fluorescence; inhibition, % at 25 µM; hit rate 5.3% among 47,000; Q70CQ3
Target sequence (Q70CQ3 whole entry, looked up): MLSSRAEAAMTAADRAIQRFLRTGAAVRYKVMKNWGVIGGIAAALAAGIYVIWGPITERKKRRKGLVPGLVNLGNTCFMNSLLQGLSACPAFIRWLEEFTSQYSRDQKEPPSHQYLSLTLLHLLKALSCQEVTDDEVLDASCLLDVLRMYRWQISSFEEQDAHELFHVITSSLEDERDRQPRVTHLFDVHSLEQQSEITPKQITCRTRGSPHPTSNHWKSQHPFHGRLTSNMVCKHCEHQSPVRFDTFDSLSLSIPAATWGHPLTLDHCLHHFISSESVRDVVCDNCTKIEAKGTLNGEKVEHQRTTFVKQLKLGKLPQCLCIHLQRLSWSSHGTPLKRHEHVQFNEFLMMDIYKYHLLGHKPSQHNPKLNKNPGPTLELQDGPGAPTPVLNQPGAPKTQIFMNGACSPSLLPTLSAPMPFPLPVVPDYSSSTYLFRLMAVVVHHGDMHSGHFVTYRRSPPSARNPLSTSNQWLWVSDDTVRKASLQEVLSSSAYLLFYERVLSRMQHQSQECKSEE
USP17 block = human USP17-like deubiquitinase inhibition; purified USP17, Ub-rhodamine cleavage fluorescence, 3 h; inhibition, % at 50 µM; hit rate 6.5% among 47,000
USP10 inh = inhibitors of human USP10 deubiquitinase | hit rate 1.1% among 47,000 | purified USP10, Ub-rhodamine fluorescence, 60 min | Q14694 | AID 1645856 | inhibition, % at 20 µM
USP8 inh = human USP8 deubiquitinase inhibition; purified USP8, Ub-rhodamine cleavage fluorescence, 30 min; inhibition, % at 20 µM; hit rate 4.2% among 47,000
USP28 block = blocks human USP28 ubiquitin-rhodamine cleavage. Q96RU2. purified USP28, Ub-rhodamine cleavage fluorescence, 30 min. inhibition, % at 25 µM. hit rate 3% among 47,000. AID 1645857
OTUD3 inh = human OTUD3 deubiquitinase inhibition; inhibition, % at 25 µM; hit rate 0.7% among 47,000; purified OTUD3, Ub-rhodamine fluorescence, 2 h; Q5T2D3
* = called active by the depositor; · = no result given. No stated cut-off is given here; in the data, active means inhibition above about 30%; inactive means the rest.

SMILES	USP30 inh	USP17 block	USP10 inh	USP8 inh	USP28 block	OTUD3 inh
Cc1ccccc1NC(=O)CC1COc2ccccc2NC1=O (centres undefined)	-8	-4	-1	-4	0	0
CC1=Nc2c(cnn2-c2ccccc2)C2=NCCCN12	-10	8	0	3	-1	-1
CCC1CN(S(=O)(=O)c2ccc3c(c2)NC(=O)CCS3)c2cc(C)ccc2O1 (centres undefined)	43*	20	3	1	13	13
Cc1sc2nc(C(C)C)n(C3CCN(C(=O)C4CCCO4)CC3)c(=O)c2c1C (centres undefined)	0	-5	-1	-30	-4	0
CC(NC(=O)COc1ccc2ccccc2c1)C(=O)O (centres undefined)	2	0	0	7	-8	-13
O=C(Cc1ccc(-n2c(=O)c3ccccc3n(CC(=O)Nc3cc(Cl)cc(Cl)c3)c2=O)cc1)NCCc1ccccc1	-88	-2	0	30	-8	2
CC(NC(=O)c1cc2c(=O)n(C)ccc2n1C)c1ccccc1 (centres undefined)	1	22	3	45*	7	7
COc1cccc(Nc2cc(C(=O)Nc3ccccc3)ccn2)c1	10	36*	0	-1	1	-10
CCn1c2ccccc2c2cc(NC(=O)COc3cccc(F)c3)ccc21	-81	-6	1	0	-2	-28
COc1ccc(-c2nc(C(N)=O)c3[nH]c(=O)n(-c4ccc(OC)c(OC)c4)c3n2)cc1	-13	-10	-2	8	-9	-1
Cc1cccc2nc(CSc3nc4ccc([N+](=O)[O-])cc4[nH]3)cn12	8	0	61*	62*	3	9
O=C(CSc1ccc2nnc(CCNS(=O)(=O)c3ccccc3)n2n1)NCc1ccc(F)cc1	16	39*	-2	11	12	8
COc1ccc(CCNC(=O)c2cn(-c3ccc(F)cc3)nn2)cc1OC	62*	34*	1	3	9	3
CN(c1ccccc1)S(=O)(=O)c1ccc(C(=O)Nc2cccc(C#N)c2)cc1	23	2	4	1	12	-5
O=C(Cn1cnc2cc([N+](=O)[O-])ccc2c1=O)NCc1ccc2c(c1)OCO2	-11	18	3	39*	15	26
CN1CCN(C(=O)CC[C@H]2CNC(=O)[C@@H]3[C@@H](CCN3C3CCCCC3)N2C)CC1	-8	-37	2	10	5	3
O=C(c1cccc2ncccc12)N1CCN(c2ccnc3cc(Cl)ccc23)CC1	-373	-102	1	48*	-8	-71
COc1ccc(C(=O)Nc2cc3c4c(c2)CC(=O)N4CCC3)cc1	-34	5	-2	-2	49*	-10
O=C(COc1ccccc1)Nc1cc(-c2ccc(F)c(F)c2)no1	·	81*	19	11	·	-5
Cc1ccccc1C(=O)c1ccc(C(=O)NC2CCCCCC2)[nH]1	52*	14	11	41*	4	4
Cc1cc(-c2noc(-c3cccnc3)n2)c2ccccc2n1	0	40*	-3	-6	0	-9
Cc1cc(NC(=O)c2oc3c(F)cccc3c2C)no1	-135	-7	-5	6	-27	-10
O=C1Cc2cc(S(=O)(=O)Nc3ccc4c(c3)OCO4)cc3c2N1CCC3	-40	3	-2	22	-5	-8
CCc1noc(-c2ccc(OCC(=O)Nc3ccc(C)cc3C)cc2)n1	15	51*	6	1	5	4
Fc1ccc2[nH]c3c(N4CCCC4)ncnc3c2c1	6	-9	5	14	-1	0
SMILES	USP30 inh	USP17 block	USP10 inh	USP8 inh	USP28 block	OTUD3 inh
COc1ccc(NC(=O)CSc2nnc(-c3ccco3)n2C)cc1OC	16	27	1	18	10	13
COc1cc2c(cc1OC)CN(c1ncnc3sccc13)CC2	·	-62	-3	-23	·	2
CN(C)c1ccc(/C=N/NC(=O)c2ccc(Cl)cc2)cc1	23	88*	14	51*	-2	-8
Nc1ccc(F)c(NS(=O)(=O)c2ccccc2)c1	-74	58*	-2	72*	41*	55*
COc1cccc(NC(=O)c2ccc(=O)n(Cc3ccc(F)cc3)c2)c1	14	1	3	10	12	7
Cc1cccc(/C=C/c2nc3ccc([N+](=O)[O-])cc3s2)c1	-59	43*	4	87*	-10	-11
CCOc1ccc(-c2cc3c(=O)n(CC(=O)Nc4ccccc4OC)ccn3n2)cc1	6	2	0	-2	-1	1
O=C(CN1C(=O)CCCc2cc(S(=O)(=O)N3CCCC3)ccc21)NC1CC1	14	9	-2	26	8	5
CN(C1CCCCC1)S(=O)(=O)N1CCCC(C(=O)NCc2ccc(F)cc2)C1 (centres undefined)	15	6	0	21	1	9
O=C(c1cc(F)ccc1Br)N1CCN(Cc2cc(=O)n3ccccc3n2)CC1	-23	·	-1	-13	-14	-11
COc1ccc(COc2ccc3c(C)c(CC(=O)N4CC[C@@]5(O)CCCC[C@H]5C4)c(=O)oc3c2)cc1	52*	46*	62*	34*	20	8
Cc1nc(-c2cncc(Br)c2)cc(N2CCCCC2)n1	-41	3	-4	4	3	1
Cc1cc(NS(=O)(=O)c2ccc(NC(=O)c3cccc4ccccc34)cc2)no1	24	20	5	16	5	12
COc1ccc(CNC(=O)c2snc(-c3ccccn3)c2N)cc1	27	26	1	13	26	7
Cc1ccc(CNC(=O)c2c(O)c3ccccc3[nH]c2=O)cc1	21	23	12	40*	12	12
Cc1cccc(OCC(=O)NCc2cc(-c3ccccc3F)on2)c1	42*	42*	7	9	18	16
Cc1cccc(-n2c(=O)[nH]c3c(C(N)=O)nc(C4CCCCC4)nc32)c1	49*	28	7	23	24	16
COc1c2nc3ccccc3oc-2cc(=O)c1OC	-13	71*	2	58*	7	1
COc1ccc(Cl)cc1Nc1ncnc2sccc12	·	52*	-6	-26	·	0
Cc1ccc(CNC(=O)[C@@H](NC(=O)C2CCN(C(=O)[C@@H](N)Cc3ccccc3)CC2)C(C)C)cc1	30*	-6	-1	-44	12	8
Cc1nc2cccnc2n1C1CCN(C(=O)c2cc3cc(Cl)ccc3[nH]2)C1 (centres undefined)	54*	31*	-5	-13	42*	-4
Cc1nc(Nc2ncccn2)cc(C2CCCN2)n1 (centres undefined)	16	4	-1	-17	30*	4
CCc1ccc(N2C(=O)c3ccccc3C2C(=O)NCc2ccccc2OC)cc1 (centres undefined)	63*	68*	8	0	23	10
COc1ccc(CNC(=O)c2cc(-c3ccccn3)n[nH]2)cc1	-10	-70	-2	-1	-9	-1
